Test results: PubChem BioAssay AID1578 (Sanford-Burnham Center for Chemical Genomics, 2009)
Among all 290,000 compounds or so, about 3,000 (1%) were called active. Only a selection was taken, and actives are over-represented in it overall. Unmarked numbers belong to inactive results. Rule as the data show it: active = inhibition mostly above about 36% (no sharp cut-off); inactive = mostly below about 34%.

Test: NOD1 signaling inhibitors, primary screen, cell-based, luminescence, uHTS (AID 1578);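 also: HEK-293T reporter cells stimulated with the NOD1 agonist gamma-tri-DAP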
Conditions: NOD1-driven NF-kB luciferase reporter cells, at 4 µM, active compounds read high

Row | SMILES | inhibition
1 | CCCCNC(=O)Nc1c(C(=O)OCC)[nH]c2ccccc12 | -25.1%
2 | Cc1cc(C(=O)O)sc1C | -16.5%
3 | COc1cc(Br)c(/C=C/c2ccc3cccc(O)c3n2)cc1OC | 11.8%
4 | COC(=O)c1ccc(Cl)c(NC(=O)c2cccc([N+](=O)[O-])c2C)c1 | -17.4%
5 | CN(C)S(=O)(=O)c1ccc(Oc2ccccc2)cc1 | -4.6%
6 | Cc1cccc(C(=O)N=c2sccn2C)c1[N+](=O)[O-] | -69.7%
7 | CC(/C=C/c1ccccc1)=N\NC(=O)c1ccncc1 | 0.4%
8 | CC(=O)Oc1cc(OC(C)=O)c2c(C)cc(=O)oc2c1 | 13.6%
9 | CC(C)(C)NCC(O)(c1ccc(Cl)cc1)c1ccc(Cl)cc1 | -30.2%
10 | Cc1c(C(=O)NCCN2C(=O)S/C(=C\c3cccnc3)C2=O)cccc1[N+](=O)[O-] | 1.5%
11 | C/C(=N\Nc1ccc(S(=O)(=O)N2CCOCC2)cc1[N+](=O)[O-])C(C)C | -8.2%
12 | O=C(O)c1cc(C(F)(F)F)nc2c(C(F)(F)F)cccc12 | -18.1%
13 | Cc1cc(Cl)cc(Cl)c1OCC(=O)NCc1ccco1 | 20.4%
14 | Cc1ccc(OCCCCNC2CCCCC2)c(C)c1 | 30.3% (active)
15 | CC12CC(NC(=O)N1c1cccc(C(=O)N3CCN(c4ccccn4)CC3)c1)c1ccccc1O2 (stereo unspecified) | -1.9%
16 | Cc1cccc(C)c1OCC(=O)Nc1cccc(C(=O)O)c1 | -10.3%
17 | Cc1ccc(Cn2ccnc2SCC(=O)NC2CCCC2)cc1 | 51.4% (active)
18 | CC(=O)N1[C@H](Cc2ccccc2)C=C[C@]1(C)C(=O)NCc1ccc(C)o1 | 99.7% (active)
19 | C[C@H]1CCC[C@]2(C)C[C@H]3OC(=O)C(CN4CCCCCC4)[C@H]3C=C12 (stereo partly specified) | 34% (active)
20 | Cc1cc(=O)[nH]c(SCC(=O)Nc2ccc(Br)cc2)c1C#N | 67.2% (active)
21 | NC(=O)C1(N2CCCCC2)CCN(C(=S)Nc2ccc(S(N)(=O)=O)cc2)CC1 | -18.7%

Row | SMILES | inhibition
22 | Cc1cccc2nc(CSc3nc4[nH]ncc4c(=O)n3-c3cccc(Cl)c3)cc(=O)n12 | 75.3% (active)
23 | O=c1cnc2ccccc2n1Cc1ccccc1C(F)(F)F | -40.7%
24 | O=C(/C=C/c1ccccc1)Nc1ccc2c(c1)OCCO2 | -2.7%
25 | CS(=O)(=O)c1sc(C#N)c2c1C(=O)CC(c1ccccc1)C2 (stereo unspecified) | 43.9% (active)
26 | CC(C)(C)NC(=S)NCc1cccnc1 | 5.8%
27 | COc1cc(/C=C2/SC(=O)NC2=O)ccc1OCc1ccccc1 | -38.4%
28 | COc1cc2cc(Br)cc(Br)c2nc1C | 37.7%
29 | CC1=NN(C(=O)c2ccc(Cn3nc(C)c([N+](=O)[O-])c3C)o2)C(O)(C(F)(F)F)C1 (stereo unspecified) | -21.3%
30 | CCOc1ccc(C(Nc2cccnc2)c2cc(Cl)c3cccnc3c2O)cc1 (stereo unspecified) | 67.5% (active)
31 | CC1Sc2ccc(S(=O)(=O)N3CCN(c4ccccc4)CC3)cc2NC1=O (stereo unspecified) | 30.2%
32 | O=C(COn1nnc2ccc(C(F)(F)F)cc21)Nc1nnc(-c2ccccc2)o1 | 67.4% (active)
33 | CN1CCN(S(=O)(=O)c2ccc(Sc3nnnn3-c3ccccc3)c([N+](=O)[O-])c2)CC1 | 93.5% (active)
34 | CC(C)(C)C1=CC(=O)C(N2CCOCC2)=CC1=O | 3.6%
35 | CN(Cc1cccnc1)C(=O)c1cc(COc2ccc3c(c2)CCCC3)on1 | -46.9%
36 | COc1ccc(OC)c(NC(=O)CSc2nncc3ccc(OC)c(OC)c23)c1 | 1%
37 | O=C(Nc1ccccc1Cl)c1ccc2ccccc2c1 | -11.1%
38 | COc1ccc([C@@H]2[C@@H]3C(=O)N(C(C)(C)C)C(=O)[C@@H]3[C@]3(Cc4ccc(Cl)cc4)C(=O)N(c4cccc(C)c4)C(=O)N23)cc1 | 13.2%
39 | CCOC(=O)N1CCN(C(=O)CSCC(=O)Nc2nc(-c3ccccc3)cs2)CC1 | -14%
40 | COc1ccc(OC)c(NC(=O)CNC(=O)Cn2cnc3sc(C)cc3c2=O)c1 | -3.5%
41 | COC(=O)c1ccc(NC(=O)CNC(=O)C2CCCCC2)cc1 | -20.7%
42 | Cc1sc2ncn(CC(=O)NCCCC(=O)N3CCCCC3)c(=O)c2c1C | 12.4%

Row | SMILES | inhibition
43 | CC(=O)OC[C@H]1O[C@@H](O/N=C(\C)CCN2CCCCc3nc(C)c(C)cc32)[C@H](OC(C)=O)[C@@H](OC(C)=O)[C@@H]1OC(C)=O | -2.5%
44 | Cc1ccc(C)c(C(=O)CN2C(=O)CCC2=O)c1 | -14.2%
45 | NC(=O)c1ccc(NC(=O)CCNC(=O)c2ccco2)cc1 | 0%
46 | COC(=O)/C(=C\c1ccc(O)cc1)c1nc2ccccc2[nH]1 | -44.4%
47 | COc1ccc(C(=O)C2CCN(CC(=O)Nc3ccc(OC)cc3OC)CC2)cc1 | -10.7%
48 | COc1ccc(CNCc2cccc(Oc3ccccc3)c2)cc1 | 65.8% (active)
49 | Nc1nonc1-n1nnc(C(=O)N/N=C/c2ccccn2)c1CNc1ccccc1 | -11.6%
50 | COc1ccccc1NC(=O)Cc1coc2cc(C)ccc12 | -17.5%
51 | Cc1cc2c(cc1S(=O)(=O)Nc1cccc(F)c1)n(C)c(=O)c(=O)n2C | 13.5%
52 | COc1ccc(-c2cc3nc(C)cc(-c4ccc(OC)cc4)n3n2)cc1 | 66.8% (active)
53 | Cc1cc(C)cc(NS(=O)(=O)c2ccc3[nH]cc(C(=O)N4CCc5ccccc54)c(=O)c3c2)c1 | 3.5%
54 | Cc1ccc(C(=O)CSc2nnc3c4ccccc4nc(Cc4ccccc4)n23)cc1 | -10.1%
55 | CC(=O)c1c(C)oc2c1C(=O)c1ccccc1C2=O | 79.5% (active)
56 | O=C(COc1ccc(Cl)cc1)N1CCN(C(=O)c2ccccc2F)CC1 | 27.3%
57 | CCCCC/C(=N\NC(=O)Nc1ccccc1)c1ccccc1 | -2.9%
58 | Cc1c(C)n(-c2ccccc2)c2ncnc(NCCN(C)C)c12 | 1.2%
59 | Cc1nnc2sc(SCC(=O)Nc3nccs3)nn2c1=O | -2.3%
60 | Cc1cccc2nc(CSc3nc4[nH]ncc4c(=O)n3-c3ccccc3Cl)cc(=O)n12 | 6.5%
61 | COc1ccc(NS(=O)(=O)c2cc(NC(=O)CC(=O)c3ccc([N+](=O)[O-])cc3)ccc2C)cc1 | 54.7% (active)
